Source: PubChem (Broad Institute)
The list is not random: actives were taken first. Their share in the collection is about 0.65%.
TcdB inh – blocks C. difficile toxin B glycohydrolase activity; 350,000 compounds, 0.24% hits; inhibition, % at 9.99 µM; TcdB glycohydrolase enzymatic assay, plate reader; in the data active means inhibition above about 10%
Mtb UGM inh – blocks M. tuberculosis UGM enzyme. AID 504406. inhibition, % at 10 µM. purified UGM, fluorescence polarization probe displacement. 320,000 compounds, 0.06% hits; in the data active means inhibition above about 10%, passing the limit was not always enough
Vc quorum ag-1 – inducers of Vibrio cholerae quorum light production without autoinducers. AID 588436. 350,000 compounds, 0.16% hits. V. cholerae BH1578 lux reporter, luminescence, 6 h. activation, % at 18.7 µM; in the data active means activation mostly above about 9.7%, no sharp cut-off
PrP UTR inh – suppresses PrP 5' UTR mRNA reporter expression; cell-based PrP 5' UTR mRNA reporter, plate reader; 340,000 compounds, 0.35% hits; inhibition, % (concentration not given with the values); AID 488862; in the data active means inhibition above about 52%
Yp Topo-I inh – blocks Yersinia pestis topoisomerase I activity. Y. pestis Topo-I cleavage product accumulation, plate reader. activity, % at 10 µM. 360,000 compounds, 0.064% hits. AID 504884; in the data active means activity above about 50%, passing the limit was not always enough
Vc quorum ag-2 – induces V. cholerae light production without autoinducers | shares compounds with Vc quorum ag-1 | activation, % at 50 µM | V. cholerae BH1578 lux reporter, luminescence, 6 h | 620 tested, under 10 active; call rule not given here
HeLa 24h tox – cytotoxicity in HeLa cells at 24 hours | AID 624140 | activity change, negative = cytotoxicity, % at 35 µM | HeLa viability, CellTiter-Glo ATP luminescence | shares compounds with Vc quorum ag-1 | 25 tested, under 10 active;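 active means signal drop with fitted half-maximal concentration at or below twice the highest valid dose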
Numbers stand for hits; n = inactive; x = not tested or not shown; + = active, no number.

SMILES	TcdB inh	Mtb UGM inh	Vc quorum ag-1	PrP UTR inh	Yp Topo-I inh	Vc quorum ag-2	others
CSc1ccc(C#N)cc1NC(=O)c1ccc(Cl)cc1Cl	x	n	185.7	n	n	n
CC1CCc2nn(CC(=O)NC3CCCC3)cc2C1 (stereo not given)	n	n	+	n	n	n
CCc1cc(C(=O)N2CCN(C(=O)c3ccccc3)CC2)sc1C	n	x	n	n	n	n
Cn1c(=O)oc2cc(S(=O)(=O)N3CCN(c4ccc(F)cc4)CC3)ccc21	x	n	97.1	n	n	n
C[C@H](NC(=O)c1ccco1)C(=O)Nc1ccc(S(=O)(=O)N2CCCC2)cc1	x	n	n	n	n	n
CC(C)Cn1c(SC(C)C(=O)Nc2ccc(N3CCOCC3)cc2)nc2ccccc21 (stereo not given)	n	n	n	n	n	x
C/C=C/c1ccc2c(c1)O[C@H](CN(C)C(=O)Nc1cc(F)ccc1F)[C@@H](C)CN([C@H](C)CO)S2(=O)=O	n	x	x	x	x	x
COc1ccc(S(=O)(=O)N2CCCCC2)cc1NC(=O)c1ccc(OC)c(OC)c1	n	x	n	n	n	n
c1ccc(OCc2cc(-c3ccccc3)no2)cc1	n	n	n	n	n	x
CCCCn1c(=O)[nH]c(=O)c2c1nc(COc1ccc(C#N)cc1)n2CCC	x	n	n	n	n	n
COc1ccc(CN2[C@H](CO)[C@@H]3c4ccccc4N(C(=O)c4ccccc4)C[C@@H]32)cc1	n	x	x	x	x	x
CN(c1ccccc1)S(=O)(=O)c1nnc(NC(=O)C2CCCCC2)s1	n	n	18.8	n	n	n
CO[C@H]1CC[C@H]2CCN(C)C(=O)C[C@H](c3ccccc3)CN(C)C(=O)c3cccc(C#N)c3OC[C@H]1O2	n	x	x	x	x	x
CC(C)C[C@@H]1COCc2cn(nn2)CC[C@@H](Cc2ccccc2)C(=O)N1	n	x	x	x	x	x
C[C@@H]1CN([C@@H](C)CO)C(=O)c2cc(NC(=O)C3CC3)ccc2O[C@H]1CN(C)Cc1ccc2c(c1)OCO2	n	x	x	x	x	x
CCCCOC(=O)n1c(=O)oc2ccccc21	x	n	230.5	n	n	n
O=C(Nc1ccc(-c2cn3ccsc3n2)cc1)c1ccc(F)c(S(=O)(=O)N2CCOCC2)c1	x	n	n	n	n	n
O=C(c1ccco1)N1CCN(c2nc(C3CC3)nc3c2nnn3Cc2ccccc2Cl)CC1	x	n	n	n	n	x
Cc1cccc(NC(=O)CS(=O)(=O)c2cn(C)c3ccccc23)c1C	x	n	16.7	n	n	n
Cc1ccc2cc(C(c3nnnn3C3CCCC3)N3CCN(c4ccc(F)cc4)CC3)c(=O)[nH]c2c1 (stereo not given)	x	n	n	n	n	n
Cc1ccc(N2C(=O)c3ccccc3C2=O)cc1	n	n	n	n	n	x
C[C@@H]1CN([C@@H](C)CO)C(=O)c2cc(NS(C)(=O)=O)ccc2O[C@@H](C)CCCCO[C@@H]1CN(C)Cc1ccncc1	n	x	x	x	x	x
FC(F)Oc1ccccc1NC(=S)NCc1ccco1	x	n	n	n	n	n
Cc1cc(N2CCC(C)CC2)nc2ccc(N3C(=O)CCC3=O)cc12	x	n	n	n	n	n
O=C(Oc1ccnc2cc(Cl)ccc12)N1CCCCCC1	x	n	16.7	n	n	n
SMILES	TcdB inh	Mtb UGM inh	Vc quorum ag-1	PrP UTR inh	Yp Topo-I inh	Vc quorum ag-2	others
CCOC(=O)c1cnc(-n2nc(C)cc2C)nc1N(C)C	x	n	n	n	n	n
CCCOc1ccc(-c2nc(C#N)c(N3CCN(CC)CC3)o2)cc1	x	n	n	n	n	n
COc1ccccc1NC(=O)Cc1csc(NC(=S)Nc2ccccc2)n1	x	n	n	n	n	n
O=C(COC(=O)c1ccc(Br)cc1)NC1CCCC1	n	n	131.4	n	n	n
Cc1ccc(S(=O)(=O)Nc2ccc3c(c2)C(=O)N([C@H](C)CO)C[C@H](C)[C@H](CN(C)S(=O)(=O)c2c(C)noc2C)OCCCC[C@H](C)O3)cc1	n	x	x	x	x	x
Cc1cc(C(C)(C)C)oc1C(=O)OCC(=O)NC1CCCCC1	n	n	145.3	n	n	n
C=CCNC(=O)CCCOc1ccc(C)cc1	x	n	35.2	n	n	n
CNC(=O)c1cc2cc(OC)ccc2n1CCN(Cc1ccccc1)Cc1ccccc1	x	n	25.0	n	n	n
C[C@H](CO)N1C[C@H](C)[C@@H](CN(C)S(=O)(=O)c2ccccc2)Oc2c(NC(=O)Nc3ccc4c(c3)OCO4)cccc2C1=O	n	n	109.2	n	n	n
CCOC(=O)C1CCN(C(=O)C2c3ccccc3C(=O)N(C)C2c2ccc(OC)cc2)CC1 (stereo not given)	x	n	16.7	n	n	n
CCOC(=O)Nc1cc2c(cc1C(C)=O)OCO2	x	n	n	n	n	x
COc1c(C)cccc1C(=O)Nc1ccc(OCC(=O)N2CCOCC2)cc1C	n	n	n	n	n	n
Cc1c(Cl)cccc1-n1cnc(=O)c2ccccc21	n	n	n	n	n	x	HeLa 24h tox=n
Cc1ccc(-c2ccc3c(c2)O[C@H](CN(C)Cc2ccccn2)[C@H](C)CN([C@H](C)CO)S3(=O)=O)cc1	n	x	x	x	x	x
CCN(CC(=O)Nc1c(F)cccc1F)C(=O)c1ccc(C)c(S(=O)(=O)N2CCCCC2)c1	x	n	n	n	n	n
COc1ccc(NC(=O)Nc2ccc3c(c2)C(=O)N([C@@H](C)CO)C[C@@H](C)[C@H](CN(C)S(=O)(=O)c2cccs2)OCCCC[C@H](C)O3)cc1	n	x	x	x	x	x
Cc1noc(C)c1NC(=O)N(C)C[C@@H]1OCCCC[C@H](C)Oc2ccc(NS(=O)(=O)c3ccccc3)cc2C(=O)N([C@H](C)CO)C[C@@H]1C	n	x	x	x	x	x
O=C(NCCC(=O)N1CCCCCCC1)c1ccc(Br)cc1	n	n	n	n	n	x
O=C(NCc1ccccc1)c1cccc(COc2cc(Cl)ccc2Cl)c1	n	n	n	n	n	x
CCCNC(=O)N1CC[C@@H]2[C@H]1c1cc(-c3ccc(OC)cc3)ccc1N(C)[C@H]2CO	n	x	x	x	x	x
